Experimental data as given in PubChem BioAssay AID1259245 (Vanderbilt High Throughput Screening Facility, 2017).
The campaign covered roughly 40,000 compounds. About 1,400 (3.5%) were called active.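 The calls were made as follows: active = any of four per-well response measures lying three or more SD from its plate-wide compound average, in either direction; inactive = the rest, inconclusive results apart.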 What follows is part of a selection rich in actives, with near analogues and random picks from the rest.

target: Voltage-dependent calcium channel gamma-2 subunit (Mus musculus) + Glutamate receptor 2 (Rattus norvegicus) (UniProt O88602+P19491); assay: AMPAR-TARP gamma-2 complex positive or negative modulation – cell-based, membrane potential dye, primary screen (AID 1259245); details: HEK293 GluA2+stargazin, membrane potential dye (FDSS), glutamate EC50, at 30 µM, hits were called plate by plate, in both directions; compound max-min signal: compound-alone response (agonism); glutamate slope, % of max: measured here: glutamate response slope, % max
Sequence (O88602 whole entry, looked up): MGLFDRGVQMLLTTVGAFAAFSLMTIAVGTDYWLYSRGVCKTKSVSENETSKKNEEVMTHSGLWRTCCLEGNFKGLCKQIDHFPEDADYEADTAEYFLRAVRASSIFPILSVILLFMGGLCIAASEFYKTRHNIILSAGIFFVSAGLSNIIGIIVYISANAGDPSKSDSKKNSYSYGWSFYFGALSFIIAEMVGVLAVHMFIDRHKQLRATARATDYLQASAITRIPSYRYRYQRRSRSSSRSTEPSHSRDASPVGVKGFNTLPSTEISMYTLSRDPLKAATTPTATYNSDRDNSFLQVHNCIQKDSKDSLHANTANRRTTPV
Sequence (P19491 whole entry, looked up): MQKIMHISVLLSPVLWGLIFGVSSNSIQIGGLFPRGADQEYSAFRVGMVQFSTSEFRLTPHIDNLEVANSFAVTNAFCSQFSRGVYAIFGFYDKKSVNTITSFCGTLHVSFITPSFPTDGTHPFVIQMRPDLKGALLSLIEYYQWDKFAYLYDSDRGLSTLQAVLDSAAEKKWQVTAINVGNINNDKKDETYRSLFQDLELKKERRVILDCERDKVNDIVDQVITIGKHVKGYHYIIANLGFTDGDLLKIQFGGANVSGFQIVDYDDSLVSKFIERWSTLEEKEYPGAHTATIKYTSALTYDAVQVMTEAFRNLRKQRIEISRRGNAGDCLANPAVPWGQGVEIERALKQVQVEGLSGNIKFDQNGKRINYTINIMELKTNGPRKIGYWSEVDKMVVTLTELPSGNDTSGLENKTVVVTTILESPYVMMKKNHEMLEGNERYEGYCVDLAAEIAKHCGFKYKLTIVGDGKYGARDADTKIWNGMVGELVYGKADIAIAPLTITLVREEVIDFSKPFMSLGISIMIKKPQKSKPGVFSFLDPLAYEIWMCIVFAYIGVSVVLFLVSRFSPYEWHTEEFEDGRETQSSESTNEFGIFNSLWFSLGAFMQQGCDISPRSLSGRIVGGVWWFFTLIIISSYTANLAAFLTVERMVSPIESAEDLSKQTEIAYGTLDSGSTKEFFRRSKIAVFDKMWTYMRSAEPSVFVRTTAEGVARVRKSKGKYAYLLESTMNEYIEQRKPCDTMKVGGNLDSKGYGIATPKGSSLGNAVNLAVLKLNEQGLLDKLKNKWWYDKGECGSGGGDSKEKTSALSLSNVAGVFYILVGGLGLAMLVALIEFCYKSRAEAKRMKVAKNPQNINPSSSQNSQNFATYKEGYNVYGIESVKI

SMILES	compound max-min signal	glutamate response, % of max	glutamate slope, % of max
CSc1ccccc1NC(=O)C(=O)NCC(O)(c1ccco1)C1CC1 (stereo unspecified)	0.142	47.7% (inactive)	61%
CC(C)Oc1ccc(C(=O)Nc2ccc3oc(=O)ccc3c2)cc1	0.17	41.9% (inactive)	61.4%
Cc1ccc(C(=O)Nc2cccc(N3CCCC3=O)c2)cc1[N+](=O)[O-]	0.195	33.5% (active)	54.6%
CC(C)c1ccccc1NC(=O)Cc1csc(NC(=O)c2ccc(=O)[nH]c2)n1	0.062	20.3% (inactive)	41.8%
O=C(Nc1cccc(N2CCCCC2=O)c1)c1cc([N+](=O)[O-])ccc1Cl	0.113	24.4% (inactive)	52.2%
COCCCNc1nc2c(c(=O)n(C)c(=O)n2C)n1CC(O)COc1ccc(C)c(C)c1 (stereo unspecified)	0.0698	46.2% (inactive)	75.7%
CCCC(CCC)C(=O)N1CCN(c2ncnc3c2nnn3-c2ccc(OC)cc2)CC1	0.0796	50.3% (inactive)	57.2%
O=C(NCC(O)(c1ccccc1)C1CC1)c1ccccc1Br (stereo unspecified)	0.0722	13.9% (inactive)	40%
CSc1cccc(NC(=O)Cn2c(=O)n(C3CC3)c(=O)c3nscc32)c1	0.107	26.5% (inactive)	50.3%
CCCCN1CC(c2nc3ccccc3n2CCOc2ccc(C)cc2)CC1=O (stereo unspecified)	0.135	45.7% (inactive)	78.7%
Cc1cc(C(=O)Nc2nc(-c3cccs3)cs2)on1	0.0444	13.4% (inactive)	25.9%
COc1cccc(CNC(=O)CSc2ccc(NC(=O)c3cccc(F)c3)nn2)c1	0.0911	24.2% (inactive)	47.4%
Cc1cc(S(=O)(=O)NCC(O)c2ccc(C(F)(F)F)cc2)ccc1F (stereo unspecified)	0.256	28.2% (active)	41.3%
CCN(CC)C(=O)C(=O)c1cn(CC(=O)N2CCOCC2)c2ccccc12	0.0509	31.2% (inactive)	53.3%
O=C(/C=C/c1ccccc1)Nc1ccc(CC(=O)N2CCCC2)cc1	0.119	31.3% (inactive)	65.4%
O=C(c1ccc(Cl)s1)N1CCC(c2ccsc2)CC1	0.0754	43.8% (inactive)	57%
CCS(=O)(=O)N1CCCc2ccc(NS(=O)(=O)c3cc(Cl)ccc3OC)cc21	0.119	44.4% (inactive)	80.9%
CCOc1ccccc1Nc1nnc(Cc2ccc(OC)cc2)c(=O)[nH]1	0.0678	46% (inactive)	67.9%
O=C(c1ccc(Cl)c(N2C(=O)CCS2(=O)=O)c1)N1CCc2ccccc2C1	0.0843	26.4% (inactive)	47.6%
COc1ccc2c(c1)c(/C=C1\Oc3cc(O)cc(C)c3C1=O)cn2C	0.239	23.6% (active)	43.9%
O=S(=O)(NCC1(c2cccs2)CC1)c1ccc(OC(F)(F)F)cc1	0.153	0.436% (active)	9.92%
COC(=O)N1CCC(CNS(=O)(=O)c2ccc(OC(F)(F)F)cc2)CC1	0.114	39.2% (inactive)	61.1%
COc1ccc(OC)c2sc(N(Cc3ccccn3)C(=O)Cc3ccc(S(C)(=O)=O)cc3)nc12	0.0642	28.9% (inactive)	45.5%
CCCC(=O)N1CCN(c2ccc(Nc3cc(C)ccn3)nn2)CC1	0.194	23.7% (active)	43.2%

SMILES	compound max-min signal	glutamate response, % of max	glutamate slope, % of max
O=C(NCc1ccsc1)c1c(F)cccc1F	0.0794	28.8% (inactive)	48.6%
COc1ccc(S(=O)(=O)NCC(c2ccsc2)N2CCCCCC2)cc1F (stereo unspecified)	0.168	17.6% (active)	30.2%
COc1ccc(Cl)c2sc(N(CCCN3CCOCC3)C(=O)c3ccno3)nc12	0.17	19.9% (active)	29.3%
Cc1c(C)n2c3c(=O)n(C/C=C/c4ccccc4)c(=O)n(C)c3nc2n1-c1ccccc1O	0.0773	13.8% (inactive)	35.4%
CCOC(=O)c1ccc(-n2c(C)c(C)n3c4c(=O)n(CC)c(=O)n(C)c4nc23)cc1	0.126	48.1% (inactive)	62.4%
O=C(CCSc1ccccc1)NCC1(c2cccs2)CCOCC1	0.0983	28% (inactive)	50.4%
COc1cn(CC(=O)Nc2cccc(C)c2C)c(CN2CCOCC2)cc1=O	0.0306	11% (inactive)	23.6%
Cc1noc(C2CN(S(=O)(=O)c3ccc(Cl)cc3)C2)n1	0.142	44.3% (inactive)	70.8%
COCC(=O)Nn1cnc2c(cnn2C(C)(C)C)c1=O	0.121	-2.09% (active)	5.77%
CCOc1ccc2nc(N(Cc3ccncc3)C(=O)/C=C/c3cccs3)sc2c1	0.107	21.1% (inactive)	47.3%
CC(Oc1ccccc1)C(=O)N1CCN(c2ncnc3c2nnn3-c2ccc(Cl)cc2)CC1 (stereo unspecified)	0.0923	46% (inactive)	58.4%
COC(=O)c1ccsc1NC(=O)CC1Sc2ccccc2NC1=O (stereo unspecified)	0.0707	30.1% (inactive)	49.8%
O=C(NNC(=O)c1ccc(=O)n(Cc2ccccc2)c1)c1ccc(F)c(F)c1	0.0736	29.9% (inactive)	51.5%
Cc1ccc(-n2ccnc2N2CCN(CC(=O)Nc3ccc4c(c3)OCO4)CC2)cc1	0.0402	18.2% (inactive)	39.2%
O=C(NC1CCc2ccccc21)c1nnn(-c2ccc(F)cc2)c1-c1ccncc1 (stereo unspecified)	0.0259	18.1% (inactive)	25.4%
COc1cccc(-n2nnc3c(N4CCN(C(=O)c5c(OC)cccc5OC)CC4)ncnc32)c1	0.0804	29.1% (inactive)	53.7%
COc1ccc(CC(=O)NCCOc2cc(C)cc(C)c2)cc1OC	0.0873	52% (inactive)	63.4%
CC(C)NC(=O)Nc1ccc(CN2CCN(C)CC2)cc1	0.107	37% (inactive)	57.1%
O=S(=O)(NCC#CCN1CCc2ccccc2C1)c1ccc(Br)cc1	0.0488	43.9% (inactive)	66.2%
Cc1cccc(Nc2ccc(N3CCN(S(=O)(=O)c4cccs4)CC3)nn2)n1	0.445	13.5% (active)	21.9%
CCOC(=O)c1csc(NC(=O)Cn2cnc(C)cc2=O)n1	0.0863	36.3% (inactive)	51.4%
Cn1cc(C(=O)NCc2c(F)cccc2F)nn1	0.0862	93.4% (active)	99.8%
COc1ccc(-n2nnc3c(N4CCN(C(=O)C(C)Oc5ccccc5)CC4)ncnc32)cc1 (stereo unspecified)	0.0918	83.4% (active)	124%
Cc1ccc(NC(=O)CSC2=NC(C)(C)N=C2c2ccccc2)c(C)c1	0.112	41.7% (inactive)	61.7%

SMILES	compound max-min signal	glutamate response, % of max	glutamate slope, % of max
O=C(Nc1cc(-c2ccco2)nn1-c1nc(-c2ccccc2)cc(=O)[nH]1)c1ccco1	0.115	35.5% (inactive)	53.1%
CC(C)(C)n1ncc2c(=O)n(NC(=O)Cc3ccc([N+](=O)[O-])cc3)cnc21	0.0341	22.1% (inactive)	47.4%
COc1ccc(CCS(=O)(=O)Nc2ccc3c(c2)N(C(C)=O)CC3)cc1	0.0917	25.2% (inactive)	47.2%
CCOc1ccc(CC(=O)Nc2nn(C)c3c2C(C)CC(=O)N3)cc1 (stereo unspecified)	0.129	42.6% (inactive)	64.1%
O=c1oc(-c2ccncc2)nc2c(Cl)cccc12	0.253	22.4% (active)	51.7%
CSc1ccccc1NC(=O)c1nc(-c2cnccn2)no1	0.143	23.2% (inactive)	49.2%
COc1ccc(OC)c(-c2ccc(=O)n(CC(=O)N3CCOCC3)n2)c1	0.0773	62.3% (inactive)	97.9%
Cn1cccc1C(O)CNC(=O)C1(c2ccccc2)CCOCC1 (stereo unspecified)	0.0879	49.3% (inactive)	62.9%
O=C(CCc1ccccc1)NCC1CCN(Cc2ccsc2)CC1	0.0535	10.8% (active)	27.6%
CCCNC(=O)Cn1c(=O)c2c(N3CCN(C(=O)c4ccco4)CC3)c(C)cnc2n(C)c1=O	0.127	48.2% (inactive)	70%
CCOc1ccc2nc(NC(=O)c3ccc(S(=O)(=O)N(C)C)o3)sc2c1	0.115	31.5% (inactive)	54.4%
Cc1ccccc1C(=O)Nn1cnc2c(cnn2C(C)(C)C)c1=O	0.0501	31.3% (inactive)	53.1%
COc1ccc(S(=O)(=O)Nc2ccc3c(c2)CCCN3S(C)(=O)=O)cc1C	0.0764	41% (inactive)	56.8%
Cc1nn(C2CCS(=O)(=O)C2)c2nc(-c3ccccc3)cc(C(=O)Nc3ccc(F)cc3F)c12 (stereo unspecified)	0.0886	43% (inactive)	54.9%
COc1ccc(NC(=O)C(=O)Nc2cc([N+](=O)[O-])ccc2C)cc1OC	0.325	62.6% (active)	80.6%
Cc1ccc(N2CCN(C(=O)COc3nccc(C)n3)CC2)nn1	0.0842	38.9% (inactive)	61.3%
c1nc(N2CCN(Cc3ccc4c(c3)OCO4)CC2)c2c3c(sc2n1)CCCC3	0.0914	49% (inactive)	68.7%
O=S(=O)(/C=C/c1ccccc1)NCC#CCN1CCc2ccccc2C1	0.144	41.7% (active)	55.5%
O=C(CSc1ccc(NC(=O)c2ccco2)nn1)Nc1ccc(OC(F)(F)F)cc1	0.106	19.5% (inactive)	37.1%
O=C(NCC1CCN(Cc2ccsc2)CC1)C(=O)Nc1ccon1	0.08	38.4% (inactive)	57.1%
CCOc1ccc2c(=O)c(Oc3ccccc3Br)coc2c1	0.0905	40.8% (inactive)	58.4%
COc1ccc(NC(=O)CSc2nccn(-c3cccc(F)c3)c2=O)cc1Cl	0.114	29.6% (inactive)	46.8%
O=C(CSc1cc(N2CCN(c3ccccc3F)CC2)ncn1)c1cccs1	0.0768	53.6% (inactive)	73.7%
COc1ccc(CCNC(=O)CCc2sc(C)nc2-c2cccs2)cc1	0.0606	19.1% (inactive)	37.1%
